Screening results deposited in PubChem by National Center for Advancing Translational Sciences (NCATS).
JMJD2A Tudor inh: JMJD2A Tudor domain (human) inhibition | O75164 | actives 4.4% (n = 390,000) | AlphaScreen JMJD2A-Tudor / H3K4me3 peptide binding | AID 504339 | Potency, µM (titrated, usually from 114 µM), inactives show top-dose activity change, negative = inhibition, usual class: inhibitors; further: on the % scale 0 is the no-effect control and ±100 the full control effect; nearly all actives have a fitted effect of over 50% in size
G9a block: G9a (human) methyltransferase inhibition; G9a H3K9 monomethylation, AlphaScreen, 2 h; Potency, µM (series often up to 102 µM), without a hit: top-dose activity, negative = inhibition, actives largely listed as inhibitors; Q96KQ7; AID 504332; actives 8.8% (n = 350,000); further: on the % scale 0 is the no-effect control and ±100 the full control effect; nearly all actives have a fitted effect of over 75% in size
Target sequence (Q96KQ7 913-1193 limits assumed): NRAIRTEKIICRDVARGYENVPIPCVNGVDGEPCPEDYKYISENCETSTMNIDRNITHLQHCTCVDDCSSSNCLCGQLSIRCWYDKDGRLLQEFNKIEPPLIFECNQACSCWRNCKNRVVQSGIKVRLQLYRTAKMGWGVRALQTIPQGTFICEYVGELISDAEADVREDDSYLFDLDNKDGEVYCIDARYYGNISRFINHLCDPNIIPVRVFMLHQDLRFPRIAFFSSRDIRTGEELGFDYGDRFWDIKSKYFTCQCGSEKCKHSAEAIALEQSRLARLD
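Signal arises when biotinylated H3K9 peptide, once monomethylated, bridges streptavidin donor and antibody-captured acceptor beads. Enzyme at 20 nM was preincubated 15 min with test compounds; peptide 500 nM and SAM 20 uM then reacted for 2 h.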
Sfp PPTase inh: inhibitors of Bacillus subtilis Sfp phosphopantetheinyl transferase. actives 3.5% (n = 310,000). Potency, µM, for inactives: largest response in the series, negative = inhibition, hits mostly inhibitors. Q9F4F7. Biochemical Sfp PPTase activity, qHTS;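 further: the enzyme is Sfp with the accession as filed and its product quenches rhodamine fluorescence; 0% = enzyme reaction without inhibitor and -100% = no enzyme wells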
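Fluorescence-quenching assay with 15 nM Sfp, 5 uM rhodamine-CoA and 12.5 uM BHQ-2-labelled ybbR peptide in pH 7.6 Hepes/MgCl2 buffer. Enzyme was pre-incubated with compound for 15 min at room temperature. Rate was taken from the 30-min fluorescence change (525/598 nm).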
HP1b binding inh: blocks HP1-beta chromodomain binding to methylated histone tails. P83916. Potency, µM (doses to about 114 µM), without a hit: top-dose activity change, negative = inhibition, actives largely listed as inhibitors. AlphaScreen HP1-beta / biotin-H3K9me3 peptide binding. AID 540317. actives 0.56% (n = 390,000); further: nearly all actives have a fitted effect of over 70% in size
Target sequence (P83916 whole entry, looked up): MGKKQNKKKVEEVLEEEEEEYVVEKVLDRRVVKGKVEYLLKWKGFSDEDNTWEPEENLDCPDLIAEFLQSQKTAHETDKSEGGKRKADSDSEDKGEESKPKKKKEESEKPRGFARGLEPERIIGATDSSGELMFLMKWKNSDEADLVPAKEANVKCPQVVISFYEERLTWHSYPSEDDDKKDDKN
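AlphaScreen: HP1-beta (50 nM) preformed 30 min with biotin-H3(1-18)K9me3 peptide (50 nM) in PBS pH 7.4, 0.01% Tween-20. Compound added for 30 min at RT, then streptavidin donor/nickel chelate acceptor beads (10 ug/mL) for 30 min.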
L3MBTL1 inh: blocks human L3MBTL1 | AlphaScreen L3MBTL1–H3K9me1 peptide binding | Potency, µM (top dose mostly 57.1 µM), without a hit: at the top dose activity, negative = inhibition, hits mostly inhibitors | actives 0.66% (n = 230,000) | AID 485360; further: on the % scale 0 is the no-effect control and ±100 the full control effect; nearly all actives have a fitted effect of over 60% in size
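AlphaScreen proximity signal between nickel-chelate acceptor and streptavidin donor beads (final 10 ug/mL) reports binding of 50 nM L3MBTL1 to 75 nM biotin-H3 K9me1 peptide; complex incubated with compounds 30 min at room temperature; cefsulodin titration as control.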
BAZ2B block: inhibitors of human BAZ2B bromodomain. Q9UIF8. AlphaScreen BAZ2B-H3K14Ac peptide displacement. Potency, µM (top dose mostly 114 µM), inactives show at the top dose activity change, negative = inhibition, usual class: inhibitors. actives 4.4% (n = 360,000); further: on the % scale 0 is the no-effect control and ±100 the full control effect; nearly all actives have a fitted effect of over 60% in size
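Multi-concentration screen (max 110 uM) measuring displacement of acetylated histone H3 peptide from BAZ2B by AlphaScreen, using 50 nM protein, 50 nM peptide and 10 ug/mL streptavidin donor plus Ni-chelate acceptor beads.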
Active calls of the source: *; u = inconclusive; x = not tested or not shown; [ ] = another dose, or the depositor's remark. An excerpt weighted towards active compounds, which were near 12% of everything screened. The call rests on the fitted dose curve; in most records, active means well fitted curve in the direction sought with a large enough effect; inconclusive means small, poorly fitted or top-dose-only effect, or another doubt; inactive means no such curve, though single readings can be large; an effect the other way counts as inactive or inconclusive. Potency means the concentration at half of the fitted maximal effect.

SMILES	JMJD2A Tudor inh	G9a block	Sfp PPTase inh	HP1b binding inh	L3MBTL1 inh	BAZ2B block
CCn1c(SCC(=O)Nc2ccc(C)c(C)c2)nnc1-c1nonc1NC(C)=O	6.3%	2.6%[59 µM]	x	52.0%	x	1.4%
CCOc1cccc(C(=O)NC(=S)Nc2cccnc2)c1	u	10µM*	44.7µM*	7.3%	1.1%	-33.1%
CC1CCCC/C1=N\NC(=S)Nc1ccccc1 (centres undefined)	u	31.6µM*	u	2.3%	-8.7%	u
Cc1ccc(S(=O)(=O)N(C(=O)c2ccncc2)c2ccc(OC(=O)c3ccncc3)c3ccccc23)cc1	39.8µM*	8.91µM*	25.1µM*	-27.5%	-19.7%	-35.1%
Cc1cc(OCC(C)C)ccc1/C(O)=C1/C(=O)C(=O)N(Cc2cccnc2)C1c1ccncc1 (centres undefined)	u	u	2.6%	26.8%	34.9%	-37.3%
Cc1ccc(Nc2nc(-c3ccc(S(=O)(=O)N4CCCC4)cc3)cs2)cc1C	u	44.7µM*	-19.0%	-0.1%	-5.1%	u
O=S(=O)(c1cccc(-c2csc(N/N=C/c3ccco3)n2)c1)N1CCOCC1	u	44.7µM*	2.4%	-15.2%	-26.4%	u
COC(=O)C1=C(NC(=O)C2CCCCC2)CCS1	u	1.78µM*	1.7%	-2.8%	-16.9%	u
CSc1ccc(CN2CCCN(C)CC2)cc1	12.6µM*	10µM*	-4.5%	u	-1.7%	56.2µM*
COc1cc(/C=N/Nc2ccc(F)cc2F)cc(OC)c1OC	-3.8%	1.78µM*	5.6%	-3.3%	-6.7%	-35.5%
CO[C@@H]1[C@@H](OC2OC(C)C(OC3CC(C)(O)C(OC(=O)CC(C)C)C(C)O3)C(N(C)C)C2O)[C@@H](CC=O)C[C@@H](C)C(=O)/C=C\C2O[C@H]2C[C@@H](C)OC(=O)C[C@H]1OC(C)=O (some centres undefined)	x	-4.8%[12.7 µM]	5.7%	x	x	x
CC(=O)Nc1ccc(N2CCCCC2)cc1	-11.2%	u	21.7%	14.4%	-3.5%	-5.9%
CC(=O)[C@H]1CC[C@H]2C3CC=C4C[C@@H](O)CC[C@]4(C)C3CC[C@]12C (some centres undefined)	x	16.1%[59 µM]	2.7%	x	x	x
COC(=O)c1c(NC(=O)C(=O)N2CCCC2)sc2c1CC(C)(C)OC2	-5.3%	34.4%	2.0%	64.6%	x	-0.3%
CCc1ccc(-c2nn(CC(=O)NC3CCCC3)c3c2cnc2ccc(F)cc23)cc1	-6.3%	9.9%[59 µM]	x	32.3%	x	-2.9%
CCc1cccc(-n2c(=O)c3cccnc3n2CC(=O)NCc2ccc(C)cc2)c1	-7.5%	-0.5%[59 µM]	x	20.7%	x	-4.7%
FC(F)(F)c1ccccc1NC(=S)NN=C1CCCCCC1	50.1µM*	8.91µM*	-70.7%	-16.4%	-8.9%	50.1µM*
COc1cc2oc(=O)cc(-c3ccc(-c4sccc4C=O)cc3)c2c(OC)c1OC	x	14.5%[59 µM]	18.1%	x	x	x
Cc1nc(CN2CCN(S(=O)(=O)c3c(Cl)cc(Br)cc3Cl)CC2)cs1	35.5µM*	22.4µM*	x	-0.3%	-11.3%	79.4µM*
Cc1ccc(Cn2c(CNC(=O)CCc3ccccc3)nc3cccnc32)cc1	-10.6%	-0.5%[59 µM]	x	28.7%[57 µM]	x	3.8%
Cc1cc(C(=O)N[C@@H](c2ccccc2)[C@]2(C)C[C@H]2[C@@H](C)C(=O)Nc2ccc3ccccc3c2)n(C)n1	x	x	14.9%	x	x	x
CC1CCN(CC(=O)Nc2sc3c(c2C#N)CCC3)CC1	4.0%	-2.9%	3.2%	36.9%	-0.8%	-5.6%
O=C(COc1ccc(Br)cc1Br)NC(=S)N1CCCc2ccccc21	50.1µM*	8.91µM*	56.2µM*	-6.2%	x	50.1µM*
COC(=O)c1c(-c2ccc(C(C)(C)C)cc2)csc1NC(=O)C1C2CCC(O2)C1C(=O)O (centres undefined)	u	1.78µM*	11.2µM*	u	5.8%	-11.9%
CCc1c(C)sc2c1CCN(C(=O)Nc1cc(C)ccc1OC)C2c1ccc(F)cc1 (centres undefined)	-23.2%	-1.5%[59 µM]	x	41.4%	x	0.4%
SMILES	JMJD2A Tudor inh	G9a block	Sfp PPTase inh	HP1b binding inh	L3MBTL1 inh	BAZ2B block
COc1ccc(OCC(=O)NCc2n[nH]c(=O)c3ccccc23)cc1	-4.1%	8.8%[0.501 µM]	x	41.6%	-3.1%	4.3%
COc1ccc(CN2CCC(Cc3ccccc3)CC2)c(C)c1C	28.2µM*	u	-9.1%	-14.6%	-0.5%	u
Cc1ccc2[nH]c(CSc3nnc(NC(=O)COc4ccccc4F)s3)cc(=O)c2c1	-6.2%	-17.2%[59 µM]	x	12.4%[57 µM]	x	8.7%
COc1ccc(/C=C/C(=O)Nc2ccc3nc(N4CCC(C)CC4)cc(C)c3c2)cc1OC	u	u	x	u	x	-30.6%
O=C(Oc1cc(=O)oc2c1c(=O)n1c3c(cccc23)CC1)c1ccccc1	u	x	-16.2%	-3.0%	12.7%	50.1µM*
Cc1ccc2[nH]c(=O)c(C(c3nnnn3C(C)(C)C)N(Cc3ccco3)CC3CCCO3)cc2c1 (centres undefined)	-25.8%	-35.7%	u	13.9%	8.1%	10.7%
O=C(N/N=C/c1ccc(N2CCOCC2)cc1)c1ccc(O)cc1	-7.1%	x	0.0%	43.8%	1.9%	-9.2%
Cc1csc(C(C#N)C(=O)c2cc3ccccc3o2)n1 (centres undefined)	u	-22.7%[59 µM]	50.1µM*	-11.0%	-4.1%	u
N#Cc1ccc(-n2nnc3ccccc3c2=O)c([N+](=O)[O-])c1	9.0%	x	x	40.6%	x	x
COc1ccc(CCNC(=O)COC(=O)c2ccccc2NCCO)cc1OC	u	50.1µM*	x	-2.5%	0.3%	-6.8%
Cc1cccc(NS(=O)(=O)c2ccc3c(c2)NC(=O)CO3)c1C	-8.8%	12.1%[0.501 µM]	17.4%	35.4%	x	-8.0%
O=C1NC(=O)C(c2ccc(Cl)cc2Cl)N1 (centres undefined)	1.4%	x	x	-6.3%	x	x
CCc1ccc(NC(=O)Cn2nc(C(F)(F)F)c3c2CCC3)cc1	-15.1%	9.8%[2.33 µM]	6.3%	37.3%	6.3%	-5.8%
CCN(CC)CC(O)Cn1c2ccccc2c2ccccc21 (centres undefined)	-3.0%	13.2%[12.7 µM]	12.1%	15.2%	x	0.3%
COc1ccccc1NC(=S)N1CCn2cccc2C1c1cccnc1 (centres undefined)	-21.7%	56.2µM*	7.8%	-0.1%	x	-33.4%
CCOc1ccc2nc(SC3CC(=O)N(c4ccc(OC)cc4)C3=O)sc2c1 (centres undefined)	0.8%[57.1 µM]	12.6µM*	-5.2%	71.9%	-2.7%	-2.4%
CCCn1c(C)nc2c(N(CCOC)CCOC)nc(C)nc21	x	x	21.3%	x	x	x
O=S(=O)(Nc1cc(S(=O)(=O)N2CCOCC2)ccc1N1CCOCC1)c1ccc2c(c1)OCCO2	-17.7%	39.8µM*	1.8%	27.6%	-17.9%	0.2%
